Source: PubChem BioAssay
MITF primary = human MITF inhibition, primary screen | O75030 | AlphaScreen MITF homodimerization, bead proximity signal | hit rate 0.91% among 650,000 | inhibition, % at 2.6 µM; in the data active = inhibition above about 50%;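 note: 0% = vehicle wells with protein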
TEAD-YAP block = TEAD-YAP interaction inhibition; hit rate 1.4% among 640,000; AID 1259422; HEK-TIYL cells, TEAD-Gal4/YAP UAS-luciferase luminescence; inhibition, % at 9.12 µM; in the data active = inhibition above about 32%;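 note: 0% = median of test compound wells and 100% = reference inhibitor wells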
FBW7 act = human FBW7 E3 ligase activation, primary screen. Q969H0. AlphaScreen FBW7–phospho-cyclin E peptide binding, activator screen. normalized activity (activation), % at 26.1 µM. hit rate 0.13% among 650,000; in the data active = normalized activity above about 1.9%;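 note: purified mutant Fbw7 with reduced substrate affinity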
Target sequence (Q969H0 whole entry, looked up): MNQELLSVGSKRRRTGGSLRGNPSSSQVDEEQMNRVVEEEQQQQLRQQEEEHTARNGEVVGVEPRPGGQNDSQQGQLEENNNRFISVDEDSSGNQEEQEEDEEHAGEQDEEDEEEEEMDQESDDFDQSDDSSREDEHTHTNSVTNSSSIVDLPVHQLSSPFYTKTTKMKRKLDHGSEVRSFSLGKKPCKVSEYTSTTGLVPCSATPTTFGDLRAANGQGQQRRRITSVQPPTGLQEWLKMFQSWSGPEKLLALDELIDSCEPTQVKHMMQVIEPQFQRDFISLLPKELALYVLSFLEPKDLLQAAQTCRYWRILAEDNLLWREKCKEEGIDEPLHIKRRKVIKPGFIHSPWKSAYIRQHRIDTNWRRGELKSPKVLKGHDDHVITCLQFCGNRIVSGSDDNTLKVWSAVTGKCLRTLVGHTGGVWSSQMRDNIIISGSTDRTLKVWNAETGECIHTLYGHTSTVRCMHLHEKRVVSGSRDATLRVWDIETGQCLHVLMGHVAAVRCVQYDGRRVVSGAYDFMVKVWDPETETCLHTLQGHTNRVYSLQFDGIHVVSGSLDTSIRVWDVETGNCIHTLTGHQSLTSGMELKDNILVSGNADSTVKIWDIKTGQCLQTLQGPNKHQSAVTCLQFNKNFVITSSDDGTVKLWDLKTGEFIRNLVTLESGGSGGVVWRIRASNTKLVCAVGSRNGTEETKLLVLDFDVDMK
GPR151 activ = activates the human receptor GPR151. Q8TDV0. AID 1508602. activation, % at 11.2 µM. hit rate 1% among 650,000. PathHunter beta-arrestin GPR151 cells, luminescence; in the data active = activation above about 4.9%;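 note: 0% = median of compound wells and 100% = cells with positive control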
MITF confirm = human MITF inhibition, confirmation | inhibition, % at 2.6 µM | hit rate 16% among 4,700 | shares compounds with MITF primary | AlphaScreen MITF homodimerization, biotin/His-MITF beads;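 active = inhibition above a cutoff derived from the DMSO control wells, cut at about 28% in these data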;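 note: 0% = MITF dimer wells with DMSO only; inhibitors lower the bead chemiluminescence by keeping MITF from dimerizing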
AlphaScreen DR = AlphaScreen optical interference, dose response counter-screen; IC50, µM; AID 1259373; AlphaScreen optical interference counterscreen, cell-free; shares compounds with MITF primary; hit rate 6% among 480; call rule not given here
AS interf ctr = counter-screen: compounds optically interfering with AlphaScreen | shares compounds with MITF primary | LysRS AlphaScreen counterscreen, signal interference, triplicate | inhibition, % at 2.6 µM | hit rate 7.6% among 4,700 | AID 1259376;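 active = inhibition above a cutoff derived from the DMSO control wells, cut at about 30% in these data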
An asterisk follows results filed as active; / = no result shown. The list is not random: actives were taken first. Their share in the collection is about 3.5%.

SMILES | MITF primary | TEAD-YAP block | FBW7 act | GPR151 activ | MITF confirm | AS interf ctr | others
COCCNC(=S)N/N=C/c1cc(OC)c(OC)cc1OC | 1.2 | -0.9 | -0.3 | 2.7 | / | /
Cc1ccccc1OCC(=O)Nc1ccc([N+](=O)[O-])cc1Cl | 54.0* | 5.0 | 0.3 | 1.0 | -12.2 | -3.7
CCN1CCN(C(=O)C2CCN(Cc3ccc(Cl)c(Cl)c3)CC2)CC1 | 63.4* | 3.0 | 0.5 | -0.5 | -14.7 | -5.2
Cc1cc(Cl)cc(Cl)c1OCCCCNCCN1CCOCC1 | 62.4* | 2.7 | -0.1 | -0.1 | 6.5 | 1.1
CCn1c(=O)n(CCC#N)c2cccnc21 | 21.0 | -6.3 | 0.1 | -0.2 | / | /
O=C(NCc1ccncc1)c1ccc2cncc(-c3cc4ccccc4o3)c2n1 | -2.6 | 31.7 | -0.2 | -0.2 | / | /
CC(C)NC(=O)c1nn2c(c1Br)NC(c1cccs1)CC2C(F)(F)F (stereo unspecified) | -1.6 | -0.2 | 0.1 | -0.3 | / | /
N=C1S/C(=C\c2ccco2)C(=O)N1c1nonc1N | 81.8* | -43.3 | -0.4 | -1.3 | 59.5* | 2.3 | AlphaScreen DR=>7.04
O=C(O)c1cc(NN=C2CCCC2)ccc1Cl | 71.8* | -20.8 | -0.6 | 1.3 | 72.8* | 0.7 | AlphaScreen DR=>7.18
O=C(Nc1ccc(N2CCN(Cc3ccccc3)CC2)cc1)c1ccco1 | 8.6 | -3.6 | 0.5 | 0.4 | / | /
O=C(O)c1ccc(O)c(C=Nc2ccc(N=Cc3cc(C(=O)O)ccc3O)cc2)c1 | 70.3* | -10.6 | -0.2 | -0.6 | 72.6* | -8.5 | AlphaScreen DR=>6.48
CN(Cc1ccc(C(=O)NCc2ccccc2Cl)c(=O)[nH]1)Cc1nccn1C | 51.6* | 2.0 | -0.1 | -0.7 | 37.7* | 77.6*
Cn1c(N)c(C(=O)CN2C(=O)C(=O)N(C3CCCC3)C2=O)c(=O)n(C)c1=O | 7.4 | 4.8 | -0.2 | -0.8 | / | /
Cc1ccc(-c2cc(C(=O)Nc3nnc(C)s3)c3ccccc3n2)s1 | 64.7* | 6.7 | 0.2 | 1.2 | 4.7 | 11.0
CCC(=O)N1CCc2cc(S(=O)(=O)N3CC(C)CC(C)C3)ccc21 (stereo unspecified) | 80.9* | -5.5 | 0.0 | 3.1 | 4.9 | 13.9
O=c1cc(CO)oc(C(Nc2cccc(F)c2)c2ccccn2)c1O (stereo unspecified) | 12.2 | 4.1 | -0.2 | 3.5 | / | /
O=C(NCC1CCCN(Cc2ccc(OCc3ccccc3)cc2)C1)c1cccnc1 (stereo unspecified) | 50.6* | 9.5 | 0.0 | -0.6 | 0.5 | 13.6
Clc1ccc(OCCN2CCNCC2)cc1 | 14.5 | 9.6 | 0.4 | -0.4 | / | /
CCC1(C2CCN(CCC(C)O)CC2)NC(=O)N(CCc2ccc(OC)cc2)C1=O (stereo unspecified) | 4.2 | -2.9 | 0.1 | 0.3 | / | /
COc1ccc2c(c1)CC(C(=O)Nc1ccc(-c3cn[nH]c3)cc1OC1CCNCC1)CO2 (stereo unspecified) | 11.4 | 1.7 | -0.4 | 2.3 | / | /
CCOc1cc2c(cc1OCC)C(c1cccc(OC)c1O)NCC2 (stereo unspecified) | 1.2 | -5.3 | 0.1 | 2.1 | / | /
CCOc1ccc(CN2CCC(C(=O)NCc3ccc(C)cc3)CC2)cc1 | 54.4* | 12.2 | 0.5 | -0.3 | 7.9 | 18.4
CCN(CC)CCN(C)Cc1cccc2ccccc12 | 66.2* | 2.9 | -0.2 | -0.8 | -11.1 | 2.2
NC(=O)c1ccccc1Nc1cc(NC(=O)Cc2ccc3c(c2)OCO3)ncc1F | -0.3 | 21.3 | 0.1 | 1.5 | / | /
COc1ccc(CNC(=O)c2c(O)c3c([nH]c2=O)CCCC3)cc1 | 51.2* | -3.7 | 0.7 | -1.5 | 7.5 | 15.0
SMILES | MITF primary | TEAD-YAP block | FBW7 act | GPR151 activ | MITF confirm | AS interf ctr | others
CCn1c(SCC(=O)c2ccccc2)nnc1-c1ccccn1 | 6.2 | -58.3 | -0.5 | 0.0 | / | /
COc1ccc(OC)c(CN2CCN(Cc3cc(OC)c(OC)c(OC)c3)CC2)c1 | 68.3* | -10.5 | -0.1 | 0.8 | 9.0 | 15.2
COc1ccc(C(=O)Nc2cc(-c3nc4cc(C)ccc4o3)ccc2Cl)cc1Br | 58.8* | -30.9 | 0.1 | -1.1 | 6.2 | 14.0
CC(C)N1CC(COc2ccccc2)OC1=O (stereo unspecified) | -3.5 | 6.2 | -0.1 | 1.4 | / | /
Cc1cc(N)n(-c2ccc(Oc3ccccc3)cc2S(=O)(=O)O)n1 | 51.9* | 5.7 | 1.0 | -1.1 | 4.6 | 4.4
CCN(C(=O)C1COc2ccccc2O1)C12CC3CC(CC(C3)C1)C2 (stereo unspecified) | 60.8* | 5.4 | 0.4 | -1.8 | 70.7* | 1.1 | AlphaScreen DR=>6.83
Cc1nc2sccn2c(=O)c1S(=O)(=O)Nc1ccc2c(c1)OCO2 | -13.3 | -1.6 | 0.2 | -0.2 | / | /
C(=N\Nc1nncc2ccccc12)/c1ccccn1 | 81.9* | 77.7* | -0.5 | -1.6 | 18.0 | 28.5
COc1ccc(CN2CCN(C3CCCCC3)CC2)cc1OCc1ccccc1 | 61.9* | 12.3 | -0.1 | -0.8 | -2.6 | -4.3
C/C(=N\NC(=O)CC1=NNC(=O)C1)c1ccco1 | 51.2* | -1.4 | -0.5 | -0.5 | 35.7* | -2.5 | AlphaScreen DR=>6.48
O=C(O)c1cccc(-c2cc(C(=O)O)ncc2C(=O)O)c1 | 57.2* | -1.1 | -1.2 | 2.0 | 15.6 | 37.8*
Cc1ccc(-c2nc(NCc3ccccc3)c3ccccc3n2)cc1 | -5.1 | -11.7 | 0.1 | -1.6 | / | /
Cc1cc(Cl)c(OCCN2CCN(C)CC2)c(Br)c1 | 55.0* | -6.3 | 0.0 | 1.8 | 1.1 | 6.4
CCCCOC(=O)n1c(=O)oc2cc(Cl)ccc21 | 22.1 | -70.1 | 0.3 | -2.4 | / | /
CCSc1nc2sccn2c(=O)c1C(=O)Nc1cc(-c2ccccc2)nn1C | 5.8 | -1.4 | -0.5 | 1.1 | / | /
OCCC1CCCCN1c1ccnc2c(-c3cccc4ccccc34)cnn12 (stereo unspecified) | -33.4 | -29.5 | 0.0 | -1.2 | / | /
NC(=O)c1ccccc1Nc1cc(Oc2ccccc2F)ncc1C(F)(F)F | -1.8 | -1.4 | -0.4 | 3.0 | / | /
O=C1NC(=Nc2ccc(Cl)cc2)SC1Cc1cccc2ccccc12 (stereo unspecified) | 7.3 | 15.5 | 0.1 | -0.9 | / | /
COc1ccc(C(=O)Nc2nc(-c3ccc(Br)cc3)cs2)c(OC)c1 | 7.7 | -0.9 | 0.0 | 1.8 | / | /
CC1CCN(Cc2nnnn2CCCC(=O)NCCc2cccc(Cl)c2)CC1 | 65.1* | 5.0 | 0.4 | 1.4 | -0.1 | 12.8
O=C(CC(=O)N/N=C/c1cccc([N+](=O)[O-])c1)N/N=C/c1cccc([N+](=O)[O-])c1 | 7.5 | 17.2 | -0.4 | -0.1 | / | /
O=S(=O)(c1cccs1)N1CCN(CC(O)COc2ccccc2F)CC1 (stereo unspecified) | 65.9* | -3.7 | -0.2 | -1.8 | -15.0 | -2.0
O=C1CSC(=O)N1CC(O)COc1cccc2ccccc12 (stereo unspecified) | 88.7* | 0.4 | -0.1 | 1.3 | 11.9 | 2.7
COc1ccc(-c2noc(CSc3nnc(-c4ccncc4)n3CC(C)C)n2)cc1 | 5.3 | 6.0 | 0.2 | 1.8 | / | /
CCOC(=O)N1CCN(C(=O)C2CCN(Cc3ccc(CC)cc3)CC2)CC1 | 42.2 | -3.0 | -0.2 | -2.4 | / | /
Oc1ccc(Cn2cnc3ccccc32)c2cccnc12 | 95.2* | 51.4* | -2.0 | -0.1 | 96.1* | 100.6*
CCC(c1nnc(SCC(=O)N(C)C)o1)N(C)C (stereo unspecified) | 80.8* | 6.4 | -0.3 | 0.6 | 7.3 | 15.0
